# Reference: PubChem BioAssay (EPA / NIEHS)
# Active and inactive are the calls of the source. How the source made its calls: active means hit-call score of the fitted dose curve at least 0.9, where 1 is the maximum; inactive means score below 0.9.
# Legend:
# [1] = read-out: Transforming growth factor beta 1 (TGFb1), TGFB1 (gene 7040); test: BSK_KF3CT_TGFb1: BioMAP Diversity Plus: KF3CT Assay for Transforming growth factor beta 1 (TGFb1) Biomarker Activity (AID 2283072); details: primary human keratinocytes with fibroblasts; actives raise or lower the signal
# Method in brief: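 Signal changes in either direction, relative to DMSO, define activity here. TGF-b1 is read by ELISA from a human keratinocyte-fibroblast co-culture 24 h post-dose.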
# [2] = read-out: C-C motif chemokine 2 (Homo sapiens) (UniProt P13500); test: BSK_KF3CT_MCP1: BioMAP Diversity Plus: KF3CT Assay for Monocyte Chemoattractant Protein 1 (MCP1/CCL2) Biomarker Activity (AID 2283073); details: primary human keratinocytes with fibroblasts; actives raise or lower the signal
# Method in brief: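 KF3CT skin co-culture (keratinocytes/foreskin fibroblasts), 24 h post-dose; MCP-1 by ELISA; gain/loss of signal fit bidirectionally vs DMSO baseline.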
# [3] = read-out: Matrix Metallopeptidase 9 (MMP9), MMP9 (gene 4318); test: BSK_KF3CT_MMP9: BioMAP Diversity Plus: KF3CT Assay for Matrix Metallopeptidase 9 (MMP9) Biomarker Activity (AID 2283074); details: primary human keratinocytes with fibroblasts; actives raise or lower the signal;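 on AC50: MMP9 protein level quantified by ELISA in the co-culture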
# Method in brief: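 Keratinocyte plus foreskin fibroblast human primary skin co-culture was dosed with chemical and MMP-9 was quantified by ELISA 24 h later. Bidirectional curve fitting used DMSO as negative control and activity baseline.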
# [4] = read-out: urokinase plasminogen activator (uPA), PLAU (gene 5328); test: BSK_KF3CT_uPA: BioMAP Diversity Plus: KF3CT Assay for urokinase plasminogen activator (uPA) Biomarker Activity (AID 2283075); details: primary human keratinocytes with fibroblasts; actives raise or lower the signal
# Method in brief: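 Human keratinocyte plus foreskin fibroblast primary co-culture exposed to chemical for 24 h. uPA levels were quantified by ELISA, and activity was fitted bidirectionally against a DMSO negative-control baseline.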
# CD40, CD40 (gene 958) [5] = test: BSK_LPS_CD40: BioMAP Diversity Plus: LPS Assay for CD40 Biomarker Activity (AID 2283076); details: primary human HUVEC with PBMC; actives raise or lower the signal
# Method in brief: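 ELISA readout of CD40 in HUVEC/PBMC co-culture (BSK_LPS system), 24 h post-dosing; bidirectional curve fit, DMSO baseline; parallel SRB total-protein staining for cytotoxicity.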
# [6] = read-out: E-selectin (Homo sapiens) (UniProt P16581); test: BSK_LPS_Eselectin: BioMAP Diversity Plus: LPS Assay for Eselectin Biomarker Activity (AID 2283077); details: primary human HUVEC with PBMC; actives raise or lower the signal
# Method in brief: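 ELISA readout of E-selectin, 24 h post-dose, HUVEC + PBMC co-culture (LPS system). Gain or loss of signal vs DMSO baseline, bidirectional fit.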
# [7] = read-out: Interleukin-8 (IL8), CXCL8 (gene 3576); test: BSK_LPS_IL8: BioMAP Diversity Plus: LPS Assay for Interleukin-8 (IL8) Biomarker Activity (AID 2283078); details: primary human HUVEC with PBMC; actives raise or lower the signal
# Method in brief: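 HUVEC + PBMC co-culture, LPS-activated; test chemicals dosed, IL-8 read by ELISA at 24 h. Bidirectional curve fit vs DMSO baseline (gain or loss of signal).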
# [8] = BSK_LPS_SRB: Viability Assessment in the BioMAP Diversity Plus: LPS Assay (AID 2283079); details: primary human HUVEC with PBMC;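 further: total protein by sulforhodamine B absorbance as a cytotoxicity measure; measured one day after compound addition; fitted in both directions against DMSO so loss or gain of signal counts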
# Method in brief: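 HUVEC + PBMC co-culture, LPS-stimulated; compound 24 h. 10% TCA fix, 0.1% SRB stain, A560. Bidirectional fit vs DMSO.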
# [9] = read-out: Interleukin-1 alpha (IL1a), IL1A (gene 3552); test: BSK_LPS_IL1a: BioMAP Diversity Plus: LPS Assay for Interleukin-1 alpha (IL1a) Biomarker Activity (AID 2283080); details: primary human HUVEC with PBMC; actives raise or lower the signal
# Method in brief: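 HUVEC/PBMC co-culture, LPS system; 24 h after dosing; IL-1a by ELISA; gain or loss of signal fitted bidirectionally vs DMSO baseline.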
# [10] = read-out: Monocyte Chemoattractant Protein-1 (MCP1), CCL2 (gene 6347); test: BSK_LPS_MCP1: BioMAP Diversity Plus: LPS Assay for Monocyte Chemoattractant Protein-1 (MCP1) Biomarker Activity (AID 2283081); details: primary human HUVEC with PBMC; actives raise or lower the signal;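 on AC50: secreted MCP-1 protein quantified by ELISA in culture supernatant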
# Method in brief: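 ELISA read-out of MCP-1 after 24 h chemical dosing of a human umbilical vein endothelial cell/peripheral blood mononuclear cell co-culture stimulated with LPS. Gain or loss of signal fitted relative to DMSO controls.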
# [11] = BSK_LPS_PGE2: BioMAP Diversity Plus: LPS Assay for Prostaglandin E2 (PGE2) Biomarker Activity (AID 2283082); details: primary human HUVEC with PBMC; actives raise or lower the signal;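 on AC50: secreted prostaglandin E2 measured by ELISA in LPS-stimulated co-culture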
# Method in brief: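 Endpoint derived from bidirectional curve fitting versus DMSO of ELISA-measured PGE2 in LPS-stimulated human primary vascular co-culture (HUVEC with PBMC) harvested at 24 h.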
# [12] = read-out: Macrophage colony-stimulating factor (MCSF), CSF1 (gene 1435); test: BSK_LPS_MCSF: BioMAP Diversity Plus: LPS Assay for Macrophage colony-stimulating factor (MCSF) Biomarker Activity (AID 2283083); details: primary human HUVEC with PBMC; actives raise or lower the signal
# Method in brief: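 HUVEC + PBMC co-culture (human primary), 24 h post-dose; M-CSF by ELISA; gain/loss of signal fitted bidirectionally vs DMSO baseline.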
# [13] = read-out: Tissue Factor, F3 (gene 2152); test: BSK_LPS_TissueFactor: BioMAP Diversity Plus: LPS Assay for Tissue Factor Biomarker Activity (AID 2283084); details: primary human HUVEC with PBMC; actives raise or lower the signal
# Method in brief: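 HUVEC/PBMC co-culture, LPS-activated; CD142 ELISA read 24 h post-dose; bidirectional curve fit vs DMSO negative control.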
# [14] = read-out: Tumor necrosis factor (Homo sapiens) (UniProt P01375); test: BSK_LPS_TNFa: BioMAP Diversity Plus: LPS Assay for Tumour Necrosis Factor alpha (TNFa) Biomarker Activity (AID 2283085); details: primary human HUVEC with PBMC; actives raise or lower the signal
# Method in brief: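 Primary human vascular co-culture of HUVEC and PBMC; TNFa ELISA 24 h after treatment, analysed as increase or decrease relative to DMSO control.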
# [15] = read-out: Vascular cell adhesion molecule 1 (VCAM1), VCAM1 (gene 7412); test: BSK_LPS_VCAM1: BioMAP Diversity Plus: LPS Assay for Vascular cell adhesion molecule 1 (VCAM1) Biomarker Activity (AID 2283086); details: primary human HUVEC with PBMC; actives raise or lower the signal
# Method in brief: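 Primary human vascular co-culture (umbilical vein endothelium plus PBMC) stimulated with LPS received chemical; 24 h later VCAM-1 was read by ELISA. Overt cytotoxicity was assessed by sulforhodamine B staining of parallel cultures at the same time point.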
# CD38, CD38 (gene 952) = test: BSK_SAg_CD38: BioMAP Diversity Plus: SAg Assay for CD38 Biomarker Activity (AID 2283087); details: primary human HUVEC with PBMC; actives raise or lower the signal
# Method in brief: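 Fluorescence ELISA of cell-surface CD38 served as the read-out, with either increase or decrease fitted against DMSO controls. Cells were a human umbilical vein endothelium plus PBMC co-culture under SEB/TSST-1 stimulation, measured 24 h after dosing.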
# CD40, CD40 (gene 958) [16] = test: BSK_SAg_CD40: BioMAP Diversity Plus: SAg Assay for CD40 Biomarker Activity (AID 2283088); details: primary human HUVEC with PBMC; actives raise or lower the signal
# Method in brief: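 HUVEC/PBMC co-culture, 24 h post-dose; CD40 by ELISA, fluorescence intensity; bidirectional fit vs DMSO negative control.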
# CD69, CD69 (gene 969) = test: BSK_SAg_CD69: BioMAP Diversity Plus: SAg Assay for CD69 Biomarker Activity (AID 2283089); details: primary human HUVEC with PBMC; actives raise or lower the signal;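 on AC50: cell surface CD69 protein quantified by ELISA with fluorescence detection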
# Method in brief: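 Values derive from bidirectional fitting relative to DMSO vehicle. Cells: umbilical vein endothelium plus peripheral blood mononuclear cells, treated 24 h before fluorescent ELISA for CD69.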
# [17] = read-out: Monocyte Chemoattractant Protein-1 (MCP1), CCL2 (gene 6347); test: BSK_SAg_MCP1: BioMAP Diversity Plus: SAg Assay for Monocyte Chemoattractant Protein-1 (MCP1) Biomarker Activity (AID 2283090); details: primary human HUVEC with PBMC; actives raise or lower the signal
# Method in brief: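 MCP-1 levels in the endothelial–PBMC SAg co-culture were quantified by ELISA at 24 h post-dosing; both increases and decreases versus DMSO scored. Cytotoxicity monitored by SRB total protein in parallel cultures.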
# [18] = read-out: E-selectin (Homo sapiens) (UniProt P16581); test: BSK_SAg_Eselectin: BioMAP Diversity Plus: SAg Assay for Eselectin Biomarker Activity (AID 2283091); details: primary human HUVEC with PBMC; actives raise or lower the signal
# Method in brief: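 E-selectin ELISA readout at 24 h post-dosing in human umbilical vein endothelial cell/PBMC co-culture; gain or loss of signal fitted relative to DMSO baseline.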
# Sequence of Tumor necrosis factor (Homo sapiens) (P01375 whole entry, looked up): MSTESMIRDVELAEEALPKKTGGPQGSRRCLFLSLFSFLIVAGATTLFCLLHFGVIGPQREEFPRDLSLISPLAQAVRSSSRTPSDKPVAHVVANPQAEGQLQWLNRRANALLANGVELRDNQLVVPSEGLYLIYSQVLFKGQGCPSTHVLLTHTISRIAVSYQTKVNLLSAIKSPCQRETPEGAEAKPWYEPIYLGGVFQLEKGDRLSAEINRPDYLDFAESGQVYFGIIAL
# Sequence of E-selectin (Homo sapiens) (P16581 whole entry, looked up): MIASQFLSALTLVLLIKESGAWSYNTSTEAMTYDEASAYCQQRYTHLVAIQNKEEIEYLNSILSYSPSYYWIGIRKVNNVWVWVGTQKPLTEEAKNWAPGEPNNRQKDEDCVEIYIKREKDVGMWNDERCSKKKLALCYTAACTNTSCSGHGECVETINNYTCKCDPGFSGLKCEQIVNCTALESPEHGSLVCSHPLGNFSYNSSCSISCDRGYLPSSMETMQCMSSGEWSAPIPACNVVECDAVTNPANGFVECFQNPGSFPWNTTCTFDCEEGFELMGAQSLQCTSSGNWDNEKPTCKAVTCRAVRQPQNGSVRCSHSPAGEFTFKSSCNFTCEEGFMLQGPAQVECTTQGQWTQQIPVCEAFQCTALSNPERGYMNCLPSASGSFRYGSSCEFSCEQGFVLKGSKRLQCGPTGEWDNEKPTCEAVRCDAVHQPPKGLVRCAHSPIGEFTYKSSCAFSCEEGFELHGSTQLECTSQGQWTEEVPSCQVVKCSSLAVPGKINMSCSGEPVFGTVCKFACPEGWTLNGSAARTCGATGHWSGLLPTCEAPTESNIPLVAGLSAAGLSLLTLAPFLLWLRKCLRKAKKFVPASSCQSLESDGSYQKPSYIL
smiles,measurement,setting,value
CCOP(=O)(OCC)OC(=CCl)c1ccc(Cl)cc1Cl,AC50,[1],27.1 µM (active)
same,AC50,[2],20 µM (active)
same,AC50,[3],31.9 µM (active)
same,AC50,[4],33.2 µM (active)
same,AC50,"CD40, CD40 (gene 958) [5]",20 µM (active)
same,outcome,[6],inactive
same,outcome,[7],inactive
same,outcome,[8],inactive
same,outcome,[9],inactive
same,outcome,[10],inactive
same,outcome,[11],inactive
same,AC50,[12],22.5 µM (active)
same,AC50,[13],11.9 µM (active)
same,outcome,[14],inactive
same,outcome,[15],inactive
same,outcome,"CD38, CD38 (gene 952)",inactive
same,AC50,"CD40, CD40 (gene 958) [16]",20 µM (active)
same,AC50,"CD69, CD69 (gene 969)",20 µM (active)
same,outcome,[17],inactive
same,AC50,[18],28.6 µM (active)
C[C@]12CC[C@@H](O)C[C@@H]1CC[C@@H]1[C@@H]2CC[C@]2(C)C(=O)CC[C@@H]12,outcome,[1],inactive
same,outcome,[2],inactive
same,outcome,[3],inactive
same,outcome,[4],inactive
same,outcome,"CD40, CD40 (gene 958) [5]",inactive
same,outcome,[6],inactive
same,outcome,[7],inactive
same,outcome,[8],inactive
same,outcome,[9],inactive
same,outcome,[10],inactive
same,outcome,[11],inactive
same,outcome,[12],inactive
same,outcome,[13],inactive
same,outcome,[14],inactive
same,outcome,[15],inactive
same,outcome,"CD38, CD38 (gene 952)",inactive
same,outcome,"CD40, CD40 (gene 958) [16]",inactive
same,outcome,"CD69, CD69 (gene 969)",inactive
same,outcome,[17],inactive
same,outcome,[18],inactive
CCOC(=O)C(SP(=S)(OC)OC)c1ccccc1 (stereo not given),AC50,[1],20 µM (active)
same,outcome,[2],inactive
same,outcome,[3],inactive
same,outcome,[4],inactive
same,outcome,"CD40, CD40 (gene 958) [5]",inactive
same,outcome,[6],inactive
same,outcome,[7],inactive
same,outcome,[8],inactive
same,outcome,[9],inactive
same,outcome,[10],inactive
same,outcome,[11],inactive
same,outcome,[12],inactive
same,outcome,[13],inactive
same,outcome,[14],inactive
same,AC50,[15],14.6 µM (active)
same,AC50,"CD38, CD38 (gene 952)",20 µM (active)
same,outcome,"CD40, CD40 (gene 958) [16]",inactive
same,AC50,"CD69, CD69 (gene 969)",20 µM (active)
same,outcome,[17],inactive
same,outcome,[18],inactive
CC(C)N(C(=O)CCl)c1ccccc1,AC50,[1],20 µM (active)
same,AC50,[2],11.1 µM (active)
same,AC50,[3],29.6 µM (active)
same,AC50,[4],33.3 µM (active)
same,AC50,"CD40, CD40 (gene 958) [5]",13.9 µM (active)
same,AC50,[6],25.4 µM (active)
same,AC50,[7],20 µM (active)
same,AC50,[8],20 µM (active)
same,AC50,[9],5.56 µM (active)
same,AC50,[10],27.3 µM (active)
same,outcome,[11],inactive
same,AC50,[12],20 µM (active)
same,outcome,[13],inactive
same,AC50,[14],26 µM (active)
same,AC50,[15],18 µM (active)
same,AC50,"CD38, CD38 (gene 952)",20 µM (active)
same,AC50,"CD40, CD40 (gene 958) [16]",27.5 µM (active)
same,AC50,"CD69, CD69 (gene 969)",20 µM (active)
same,AC50,[17],27.9 µM (active)
same,AC50,[18],20 µM (active)
c1ccc(-c2cccc(-c3ccccc3)c2)cc1,outcome,[1],inactive
same,outcome,[2],inactive
same,AC50,[3],8.97 µM (active)
same,outcome,[4],inactive
same,AC50,"CD40, CD40 (gene 958) [5]",25.4 µM (active)
same,AC50,[6],29.7 µM (active)
same,AC50,[7],29.9 µM (active)
same,AC50,[8],23.9 µM (active)
same,AC50,[9],20 µM (active)
same,AC50,[10],29.5 µM (active)
same,AC50,[11],0.75 µM (active)
same,AC50,[12],30.2 µM (active)
same,AC50,[13],32.7 µM (active)
same,outcome,[14],inactive
same,AC50,[15],27.3 µM (active)
same,AC50,"CD38, CD38 (gene 952)",30.5 µM (active)
same,AC50,"CD40, CD40 (gene 958) [16]",29.4 µM (active)
same,AC50,"CD69, CD69 (gene 969)",30.9 µM (active)
same,AC50,[17],32.5 µM (active)
same,AC50,[18],33.1 µM (active)
